# From PubChem BioAssay
# NIH3T3 tox = NIH 3T3 cell cytotoxicity; AID 1345082; hit rate 4.3% among 94,000; NIH 3T3 viability, CellTiter-Glo ATP luminescence, 48-72 h; Potency, µM (titrated, usually from 96.7 µM), for the others: at the highest dose activity change, negative = cytotoxicity, usual class: inhibitors; also: nearly all actives have a fitted effect of over 55% in size
#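 Cytotoxicity is measured as loss of cellular ATP: NIH 3T3 cells (400/well) are exposed to compound for 48 or 72 hr at 37 °C, then CellTiter-Glo luminescence is imaged after 10 min at room temperature.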
# HEK cytotox = HEK 293 cell cytotoxicity; HEK 293 viability, ATP luminescence (CellTiter-Glo), 48-72 h; Potency, µM (series often up to 115 µM), without a hit: at the highest dose activity change, negative = cytotoxicity, usual class: inhibitors; hit rate 6.6% among 94,000; also: nearly all actives have a fitted effect of over 60% in size
#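 Cytotoxicity was scored by loss of ATP-coupled luminescence (CellTiter-Glo) in HEK 293 cells. Compound treatment ran 48 or 72 hr at 37 degree Celsius, 5% CO2, 95% humidity.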
# hNpr1 antagonist = blocks ANP-stimulated signaling of human Npr1 receptor | P16066 | HEK293 hNpr1 GloSensor cGMP, ANP-stimulated luminescence | Potency, µM (top dose mostly 46.3 µM), without a hit: at the highest dose activity change, negative = inhibition, hits mostly inhibitors | hit rate 1.6% among 76,000; calls by dose curve; also: nearly all actives have a fitted effect of over 60% in size
# Target sequence (P16066 whole entry, looked up): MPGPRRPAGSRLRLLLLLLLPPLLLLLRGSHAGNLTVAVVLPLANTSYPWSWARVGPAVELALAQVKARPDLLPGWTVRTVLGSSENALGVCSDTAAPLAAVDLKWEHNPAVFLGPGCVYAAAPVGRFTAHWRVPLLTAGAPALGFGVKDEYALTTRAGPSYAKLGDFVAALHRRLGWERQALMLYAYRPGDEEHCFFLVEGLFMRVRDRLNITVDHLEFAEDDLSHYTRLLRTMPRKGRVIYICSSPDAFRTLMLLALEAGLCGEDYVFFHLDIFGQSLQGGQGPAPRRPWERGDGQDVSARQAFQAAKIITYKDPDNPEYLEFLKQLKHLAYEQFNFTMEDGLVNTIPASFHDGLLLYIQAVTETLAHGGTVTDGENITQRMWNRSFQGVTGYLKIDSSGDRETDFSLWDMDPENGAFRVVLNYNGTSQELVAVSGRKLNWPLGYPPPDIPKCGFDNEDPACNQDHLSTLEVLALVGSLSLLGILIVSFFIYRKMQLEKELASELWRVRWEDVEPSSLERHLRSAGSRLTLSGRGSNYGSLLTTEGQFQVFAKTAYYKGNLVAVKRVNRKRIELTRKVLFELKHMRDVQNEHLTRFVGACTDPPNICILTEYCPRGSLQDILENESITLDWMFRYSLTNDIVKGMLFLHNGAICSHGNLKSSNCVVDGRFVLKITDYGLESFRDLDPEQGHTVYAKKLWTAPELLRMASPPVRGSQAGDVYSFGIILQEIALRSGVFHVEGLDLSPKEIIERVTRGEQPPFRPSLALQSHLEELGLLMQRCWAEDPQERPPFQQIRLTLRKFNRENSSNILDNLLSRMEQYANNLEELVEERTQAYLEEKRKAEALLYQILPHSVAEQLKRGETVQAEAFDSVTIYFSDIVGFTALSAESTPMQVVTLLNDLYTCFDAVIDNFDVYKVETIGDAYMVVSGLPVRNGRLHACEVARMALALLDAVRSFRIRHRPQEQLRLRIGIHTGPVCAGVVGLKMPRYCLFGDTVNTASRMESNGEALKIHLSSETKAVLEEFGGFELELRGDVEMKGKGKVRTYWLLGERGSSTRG
#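 HEK293 cells stably expressing human Npr1 and cGMP GloSensor pGS-40F, loaded 2 h with 2% GloSensor reagent, given compound 30 min at room temperature. Luminescence read before and 20 min after 0.1 nM hNppA.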
# SNCA viab count = cell viability loss counter-screen | HEK-293-SNCA-luc viability, GF-AFC fluorescence, 24 h | Potency, µM (titrated, usually from 57.1 µM), for the others: at the top dose activity change, negative = cytotoxicity, usual class: cytotoxic | hit rate 0.12% among 150,000;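 also: 0% = DMSO-treated cells and -100% = medium-only wells without cells; nearly all actives have a fitted effect of over 30% in size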
#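 Cytotoxicity counterscreen: after 24 h compound treatment of genome-edited SNCA-luciferase HEK-293 cells, live-cell protease substrate GF-AFC read by fluorescence after 30 min; activity scaled between DMSO (0%) and medium-only (-100%), curves Hill-fitted.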
# FLuc inh = inhibitors of firefly (Photinus pyralis) luciferase | purified P. pyralis luciferase, luminescence, biochemical | hit rate 2.5% among 76,000 | AID 1347043 | P08659 | Potency, µM (top dose mostly 115 µM), actives largely listed as inhibitors; also: nearly all actives have a fitted effect of over 65% in size
#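 Luminescence read by CCD imager after adding enzyme (10nM final) to wells holding compound, titrated in qHTS. Substrates 10uM each D-luciferin and ATP; buffer 50mM Tris acetate pH 7.5, 10mM Mg acetate, Tween-20, BSA.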
# SNCA expr inh = SNCA gene expression inhibition; HEK-293 SNCA-luciferase knock-in, luminescence, 24 h; Potency, µM (top dose mostly 57.2 µM), for inactives: top-dose activity change, negative = inhibition, most hits filed as inhibitors; hit rate 0.17% among 140,000;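 also: plate controls were DMSO cells for no effect and cell-free wells for full effect; nearly all actives have a fitted effect of over 45% in size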
# Active calls of the source: *; i = inactive; ? = inconclusive; / = not tested or not shown; ! = not active in a repeat; [ ] = dose if it differs, or a comment. This is a sample that favours compounds with a hit; in the whole collection about 7.4% have one here. Unless noted, calls follow the shape of the dose curve; as a rule, active = well fitted curve in the direction sought with a large enough effect; inconclusive = small, poorly fitted or top-dose-only effect, or another doubt; inactive = no such curve, though single readings can be large; an effect the other way counts as inactive or inconclusive. Unless noted, % is scaled to controls: 0 for no effect and ±100 for the full control effect; potency is read from the fitted curve at half-maximal effect.
SMILES,NIH3T3 tox,HEK cytotox,hNpr1 antagonist,SNCA viab count,FLuc inh,SNCA expr inh
Cc1nc(-c2ccc(F)cc2)n(CC(=O)Nc2cccc(C(F)(F)F)c2)c(=O)c1CCO,22µM*,20µM*,?,?,i,?
O=C([C@H]1CCCN1C(=O)C1CCCC1)N1CCC(N2CCOC2=O)CC1,-1%,-4%,/,5%,/,-1%
COc1ccc(NC(=O)CN2C(=O)NC3(CCC(C(C)(C)C)CC3)C2=O)c(OC)c1 (stereo unspecified),?,35µM*,0%,3%,i,31%
CC[C@H]1CN(C(=O)Nc2cccc(C(F)(F)F)c2)CC[C@H]1CC(=O)NCc1ccc(OC)cc1,?,40µM*,?,-20%,i,-22%
CC(C)Cc1ccc(S(=O)(=O)N2CCCC(Cn3cnc4cccnc43)C2)cc1 (stereo unspecified),?,45µM*,-22%,8%,i,1%
COc1ccc(CN2C=C(C(=O)OCc3noc(-c4ccc(C)c(C)c4)n3)C(C)=NS2(=O)=O)cc1,-25%,?,?,10%,i,-9%
O=C(C1CC1)N1CCN(Cc2ccccc2-c2ccccc2F)CC1,?,?,/,0%[12.5 µM],/,18%
COc1ccc(-c2cc(-c3cccnc3OC)cn3cncc23)cc1,35µM*,?,-20%[70.6 µM],-9%[87.6 µM],i,-7%[87.6 µM]
COc1ccc(-c2ccc3ncc(Nc4cccc(N[S+](C)(=O)[O-])c4)n3n2)cc1OC,?,?,-2%,8%,40µM*,30%
O=C1COCC2(CN(c3ccc(C(F)(F)F)cn3)C2)CN1c1ccc(F)cc1,?,?,-3%[70.6 µM],6%[87.6 µM],i,-10%[87.6 µM]
CCN1CCN(C(=O)CNC(=O)c2cccc(-c3ccsc3)c2)CC1,-19%,-27%,/,8%,/,1%
O=C(NCCc1ccccc1)c1ccc2nnc(-c3ccoc3)n2c1,-29%,?,/,-1%,/,-14%
CC(c1ccc(F)cc1)N1Cc2cc(NC(=O)Cc3cccs3)ccc2OCC1=O (stereo unspecified),?,40µM*,?,-3%,i,-4%
CC1CCCN1C(=O)c1cc(-c2cnn(C(C)C)c2)nc2cc(F)ccc12 (stereo unspecified),?,-24%,-6%,-8%,?,23%
O=C(c1ccc(Cl)nc1)N1CCC(C(=O)N2CCC(N3CCOCC3=O)CC2)CC1,-12%,-22%,/,2%,/,-14%
CCOC(=O)c1ccc(NC(=O)N2Cc3[nH]cnc3C[C@H]2c2nc(-c3ccc(C)cc3)no2)cc1,?,?,-16%,-22%,32µM*,?
O=C(c1cccnc1)N1CCC2(CC1)CC(c1cccc(C(F)(F)F)c1)=NO2,-25%,?,/,/,/,/
CCn1cc(-c2ccc(Cl)cc2)cc1C(=O)NCCN1CCOCC1,?,?,0%,?,i,3%
NC(=O)Cc1c[nH]c2ncc(-c3cccc(O)c3)cc12,?,4%[230 µM],-2%[70.6 µM],-4%[87.6 µM],?,-23%[87.6 µM]
CNC(=O)c1cc(C2CC2)nc2c1c(C1CCN([S+](=O)([O-])c3ccccc3)C1)nn2C (stereo unspecified),-22%,-26%,/,/,/,/
O=C(c1cccc(Cl)c1)N1CCC2(C1)C(=O)N(CCc1ccccc1)c1ccccc12 (stereo unspecified),40µM*!,28µM*,?,?,i,?
Cc1ccc(C(=O)N2CCCC3(COc4ccccc4C(=O)N3)C2)cc1 (stereo unspecified),?,63µM*,-15%[70.6 µM],-6%[87.6 µM],i,-5%[87.6 µM]
O=C(NC1CCN(Cc2cccc(-c3ccc(F)c(F)c3)c2)CC1)c1ccc(F)cc1,40µM*,40µM*,/,-17%,/,-25%
CC(C)CN1CCN(C2CCOC3(CCN(C(=O)Cc4cccc(F)c4)CC3)C2)CC1 (stereo unspecified),?,?,/,6%,/,17%
CN1C[C@@H](NC(=O)Nc2ccc(F)cc2F)C[C@H]1c1nc(-c2ccc(Cl)cc2)no1,-18%[174 µM],?,?,-2%[87.6 µM],71µM*,10%[87.6 µM]
Cc1ccc(-c2cccc(CN3CCCC(NC(=O)c4ccccc4Cl)C3)c2)cc1Cl (stereo unspecified),?,?,/,5%,/,23%
OC1CC(c2cc(NCCSC3CCCCC3)ncn2)C1 (stereo unspecified),?,?,13µM*,-19%,?,59%
